According to PubChem BioAssay (NCATS):
Potency and affinity values are given separately. A number with no mark means an inactive call. How the calls were made is not given here.

Settings: Ebola virus entry assay, green fluorescence channel
Further: 0% is about no effect.

Going from `O=C(NC(Cc1cc(=O)[nH]c2ccccc12)C(=O)O)c1ccc(Cl)cc1` (stereo not given) to `COc1ccc(C(=O)c2ccccc2)c(O)c1`, the efficacy rises from -33.1% to 30%.

First: CCOc1ccc(NC(=O)CC(C)O)cc1 (stereo not given)
Second: CC(=O)SCC(CC(=O)c1ccc(C)cc1)C(=O)O (stereo not given)
The efficacy of the first is lower: 16.1% for the first, 17.3% for the second.

Going from `CN(C)[C@@H]1C(=O)C(C(N)=O)=C(O)[C@@]2(O)C(=O)C3=C(O)c4c(O)cccc4C[C@H]3C[C@@H]12` to `O=C(O)c1cc(O)c(O)c(O)c1`, the efficacy falls from 167% to 15.2%.

Going from `O=C(c1ccccc1)C(O)c1ccccc1` (stereo not given) to `O=C1c2ccccc2C(=O)C1C(=O)C(c1ccccc1)c1ccccc1`, the efficacy falls from 17.3% to -17.4%.

Going from `CCCCCCCCCCCCCCCCCCO` to `CCCCC/C=C\C/C=C\C/C=C\C/C=C\CCCC(=O)NCC(=O)O`, the efficacy falls from -11.3% to -13.8%.

Compared with `COc1cc(C=O)ccc1O`, `COc1cc2nc(Cl)nc(N)c2cc1OC` is lower in efficacy: -12.7% for the first, -33.8% for the second.

First: Cc1nc2ccccn2c(=O)c1CCN1CCC(C(=O)c2ccc(F)cc2)CC1
Second: Cc1ccccc1N1CCN(CCc2nnc3n2CCCC3)CC1
The efficacy of the first is higher: 25.5% for the first, -13.1% for the second.

Compared with `COP(=S)(OC)Oc1ccc(S(=O)(=O)N(C)C)cc1`, `Cc1cc(C)nc(NS(=O)(=O)c2ccc(N)cc2)n1` is higher in efficacy: -33.6% for the first, -8.79% for the second.

First: FC1(F)C(F)(F)C(F)(F)C2(F)C(F)(F)C(F)(F)C(F)(F)C(F)(F)C2(F)C1(F)F (stereo not given)
Second: O=C(N/N=C/c1ccc([N+](=O)[O-])o1)c1ccc(O)cc1
The efficacy of the first is lower: -14% for the first, 14.6% for the second.

Compared with `O=c1[nH]c2ccccc2n1C1CCNCC1`, `Cc1ccc(C(C)C)cc2c(C)ccc1-2` is higher in efficacy: -18% for the first, 14% for the second.
